Structures can show the parent of a compound that is named as a salt. ± gives the standard deviation of the averaged measurements.
These compounds were tested on Serratia marcescens K904 PosmB-luxCDABE reporter (pMQ747) (assay: PosmB-lux reporter fold induction (RLU/OD600 relative to no-compound control), highest over Biolog concentrations; higher = stronger Rcs reporter activation). Conditions: wild type K904; 4 h.
Description: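 Serratia marcescens K904 (wild type) or its isogenic ΔrcsB mutant, carrying the Rcs-dependent PosmB-luxCDABE reporter plasmid pMQ747, was grown in LB at OD600 0.1 in Biolog Phenotype MicroArray plates PM11-20 for 4 h at 30-32°C. Each compound is present at 3-4 proprietary concentrations (not stated); per the Fig. S1 legend the value given is the highest fold over those wells. Three independent trials.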
`CCC[C@@H]1C[C@@H](C(=O)N[C@@H]([C@H]2O[C@H](SC)[C@H](O)[C@@H](O)[C@H]2O)[C@@H](C)O)N(C)C1` [Lincomycin] (Biolog plate: PM11, well positions: A9-12) was tested, and the “PosmB-lux reporter fold induction” value was 1.16 ± 0.14.
For `C1COCCOCCOCCOCCOCCO1` [18-crown-6 ether] (Biolog plate: PM20, well positions: D9-12), the “PosmB-lux reporter fold induction” value was 2.22 ± 0.31.
For `Cc1onc(-c2ccccc2)c1C(=O)N[C@@H]1C(=O)N2[C@@H]1SC(C)(C)[C@@H]2C(=O)O` [Oxacillin] (Biolog plate: PM12, well positions: B1-4), the “PosmB-lux reporter fold induction” value was 2.16 ± 0.46.
With `CC1COc2c(N3CCN(C)CC3)c(F)cc3c(=O)c(C(=O)O)cn1c23` (stereo not given) [Ofloxacin] (Biolog plate: PM11, well positions: H9-12) the “PosmB-lux reporter fold induction” value was 1.25 ± 0.35.
For `NO` [hydroxylamine] (Biolog plate: PM19, well positions: G9-12), the “PosmB-lux reporter fold induction” value was 1.82 ± 0.33.
In the case of `N=C(N)N` [Guanidine hydrochloride] (Biolog plate: PM15, well positions: A5-8), the “PosmB-lux reporter fold induction” value is reported as 1.84 ± 0.099.
In the case of `CCn1cc(C(=O)O)c(=O)c2ccc(C)nc21` [Nalidixic Acid] (Biolog plate: PM11, well positions: E9-12), the “PosmB-lux reporter fold induction” value is reported as 3.44 ± 0.51.
With `Cn1c(=O)c2c(ncn2C)n(C)c1=O` [caffeine] (Biolog plate: PM17, well positions: H5-8) the “PosmB-lux reporter fold induction” value was 1.68 ± 0.37.
In the case of `CO/N=C(\C(=O)N[C@@H]1C(=O)N2C(C(=O)O)=C(CSc3nc(=O)c(O)nn3C)CS[C@H]12)c1csc(N)n1` [Ceftriaxone] (Biolog plate: PM11, well positions: G1-4), the “PosmB-lux reporter fold induction” value is reported as 1.64 ± 0.43.
With `Nc1ccn(C2OC(CO)C(O)C2O)c(=O)n1` [Cytosine-1-beta-D-arabino-furanoside] (Biolog plate: PM13, well positions: E1-4) the “PosmB-lux reporter fold induction” value was 1.5 ± 0.15.
For `CC1(C)S[C@@H]2[C@H](NC(=O)C(C(=O)O)c3ccccc3)C(=O)N2[C@H]1C(=O)O` (stereo not given in full) [Carbenicillin] (Biolog plate: PM12, well positions: A9-12), the “PosmB-lux reporter fold induction” value was 2.2 ± 0.17.
For `O=[Si](O)O` [sodium metasilicate] (Biolog plate: PM18, well positions: E1-4), the “PosmB-lux reporter fold induction” value was 1.11 ± 0.32.
For `[Cl][Cu][Cl]` [Cupric chloride] (Biolog plate: PM13, well positions: H1-4), the “PosmB-lux reporter fold induction” value was 1.13 ± 0.12.
For `CC1(C)S[C@@H]2[C@H](NC(=O)[C@H](NC(=O)N3CCNC3=O)c3ccccc3)C(=O)N2[C@H]1C(=O)O` [Azlocillin] (Biolog plate: PM13, well positions: B1-4), the “PosmB-lux reporter fold induction” value was 1.96 ± 0.43.
`c1cnc2c(c1)ccc1cccnc12` [1,10-Phenanthroline] (Biolog plate: PM15, well positions: C9-12) was tested, and the “PosmB-lux reporter fold induction” value was 1.36 ± 0.36.
With `Cc1onc(-c2ccccc2Cl)c1C(=O)N[C@@H]1C(=O)N2[C@@H]1SC(C)(C)[C@@H]2C(=O)O` [Cloxacillin] (Biolog plate: PM11, well positions: B5-8) the “PosmB-lux reporter fold induction” value was 2.22 ± 0.62.
With `CN[C@@H]1[C@H](O[C@H]2[C@H](O[C@H]3[C@H](O)[C@@H](O)[C@H](N=C(N)N)[C@@H](O)[C@@H]3N=C(N)N)O[C@@H](C)[C@]2(O)C=O)O[C@@H](CO)[C@H](O)[C@H]1O` [streptomycin] (Biolog plate: PM16, well positions: E1-4) the “PosmB-lux reporter fold induction” value was 0.916 ± 0.16.
`Nc1c2ccccc2nc2ccccc12` [9-Aminoacridine] (Biolog plate: PM14, well positions: B1-4) was tested, and the “PosmB-lux reporter fold induction” value was 1.7 ± 0.1.
`CN(C)[C@@H]1C(O)=C(C(N)=O)C(=O)[C@@]2(O)C(O)=C3C(=O)c4c(O)ccc(Cl)c4[C@@](C)(O)[C@H]3C[C@@H]12` [Chlortetracycline] (Biolog plate: PM11, well positions: A5-8) was tested, and the “PosmB-lux reporter fold induction” value was 1.48 ± 0.4.
`Nc1ccc(S(=O)(=O)Nc2ccc(Cl)nn2)cc1` [sulfachloro-pyridazine] (Biolog plate: PM17, well positions: C5-8) was tested, and the “PosmB-lux reporter fold induction” value was 1.46 ± 0.31.
With `NC(CO)C(=O)NO` (racemic) [D,L-Serine hydroxamate] (Biolog plate: PM12, well positions: C9-12) the “PosmB-lux reporter fold induction” value was 3.63 ± 0.5.
In the case of `O=C(O)c1cc(O)c(O)c(O)c1` [gallic acid] (Biolog plate: PM19, well positions: A5-8), the “PosmB-lux reporter fold induction” value is reported as 1.46 ± 0.28.
For `CC(C)c1nc2nc(N)nc(N)c2nc1C(C)C` [2,4-Diamino-6,7-diisopropyl-pteridine] (Biolog plate: PM12, well positions: E1-4), the “PosmB-lux reporter fold induction” value was 2.38 ± 0.48.
For `CCC(C)CCCC(=O)N[C@@H](CCN)C(=O)N[C@H](C(=O)N[C@@H](CCN)C(=O)N[C@H]1CCNC(=O)[C@H]([C@@H](C)O)NC(=O)[C@H](CCN)NC(=O)[C@H](CCN)NC(=O)[C@H](CC(C)C)NC(=O)[C@@H](CC(C)C)NC(=O)[C@H](CCN)NC1=O)[C@@H](C)O` (stereo not given in full) [Colistin] (Biolog plate: PM11, well positions: C5-8), the “PosmB-lux reporter fold induction” value was 2.54 ± 0.89.
`CCCCCCCC[N+](C)(CCCCCCCC)CCCCCCCC` [methyltrioctyl-ammonium chloride] (Biolog plate: PM19, well positions: B1-4) was tested, and the “PosmB-lux reporter fold induction” value was 1.17 ± 0.32.
For `CO[C@H]1C[C@H](O[C@H]2[C@H](C)[C@@H](O[C@@H]3O[C@H](C)C[C@H](N(C)C)[C@H]3OC(C)=O)[C@@H](C)C[C@@]3(CO3)C(=O)[C@H](C)[C@@H](OC(C)=O)[C@@H](C)[C@@H](C)OC(=O)[C@@H]2C)O[C@@H](C)[C@@H]1OC(C)=O` [troleandomycin] (Biolog plate: PM20, well positions: H9-12), the “PosmB-lux reporter fold induction” value was 1.36 ± 0.24.
With `CN1CCN(CCCN2c3ccccc3Sc3ccc(C(F)(F)F)cc32)CC1` [Trifluoperazine] (Biolog plate: PM13, well positions: G9-12) the “PosmB-lux reporter fold induction” value was 1.34 ± 0.17.
`NC(=O)N/N=C/c1ccc([N+](=O)[O-])o1` [5-Nitro-2-furaldehyde semicarbazone] (Biolog plate: PM15, well positions: E5-8) was tested, and the “PosmB-lux reporter fold induction” value was 1.67 ± 0.76.
In the case of `CCn1cc(C(=O)O)c(=O)c2cnc(N3CCNCC3)nc21` [pipemidic acid] (Biolog plate: PM18, well positions: B5-8), the “PosmB-lux reporter fold induction” value is reported as 1.46 ± 0.24.
For `NC[C@H]1O[C@H](O[C@H]2[C@H](O)[C@@H](O[C@H]3O[C@H](CO)[C@@H](O)[C@H](N)[C@H]3O)[C@H](N)C[C@@H]2N)[C@H](N)C[C@@H]1O` [Tobramycin] (Biolog plate: PM12, well positions: F1-4), the “PosmB-lux reporter fold induction” value was 1.6 ± 0.2.
For `NC(=O)c1cc[n+](CC2=C(C(=O)[O-])N3C(=O)[C@@H](NC(=O)[C@@H](c4ccccc4)S(=O)(=O)O)[C@H]3SC2)cc1` [cefsulodin] (Biolog plate: PM17, well positions: H1-4), the “PosmB-lux reporter fold induction” value was 18.5 ± 17.
With `O=c1[nH]c(=O)n([C@H]2C[C@H](O)[C@@H](CO)O2)cc1C(F)(F)F` [trifluorothymidine] (Biolog plate: PM18, well positions: B1-4) the “PosmB-lux reporter fold induction” value was 1.81 ± 0.69.
`CC[C@H]1OC(=O)[C@H](C)[C@@H](O[C@H]2C[C@@](C)(OC)[C@@H](O)[C@H](C)O2)[C@H](C)[C@@H](O[C@@H]2O[C@H](C)C[C@H](N(C)C)[C@H]2O)[C@](C)(O)C[C@@H](C)C(=O)[C@H](C)[C@@H](O)[C@]1(C)O` [Erythromycin] (Biolog plate: PM11, well positions: F5-8) was tested, and the “PosmB-lux reporter fold induction” value was 1.38 ± 0.32.
In the case of `Cc1ncc([N+](=O)[O-])n1CC(O)CCl` (stereo not given) [ornidazole] (Biolog plate: PM20, well positions: C9-12), the “PosmB-lux reporter fold induction” value is reported as 1.61 ± 0.055.
In the case of `O=C(O)CN(CCOCCOCCN(CC(=O)O)CC(=O)O)CC(=O)O` (Biolog plate: PM14, well positions: H1-4), the “PosmB-lux reporter fold induction” value is reported as 2.37 ± 0.77.
For `O=C(N[C@H](CO)[C@H](O)c1ccc([N+](=O)[O-])cc1)C(Cl)Cl` [Chloramphenicol] (Biolog plate: PM11, well positions: F1-4), the “PosmB-lux reporter fold induction” value was 1.4 ± 0.62.
For `N[C@@H]1CONC1=O` [D-Cycloserine] (Biolog plate: PM15, well positions: B1-4), the “PosmB-lux reporter fold induction” value was 1.37 ± 0.23.
For `NC(=O)NO` [Hydroxyurea] (Biolog plate: PM15, well positions: H5-8), the “PosmB-lux reporter fold induction” value was 13.1 ± 1.9.
In the case of `CC(=O)OCC1=C(C(=O)O)N2C(=O)[C@@H](NC(=O)Cc3cccs3)[C@H]2SC1` [Cephalothin] (Biolog plate: PM11, well positions: H1-4), the “PosmB-lux reporter fold induction” value is reported as 1.36 ± 0.043.
For `CCc1cc(C(N)=S)ccn1` [ethionamide] (Biolog plate: PM17, well positions: B9-12), the “PosmB-lux reporter fold induction” value was 0.853 ± 0.16.
